Assay [1] can be described thus: ATG_ISRE_CIS: Attagene CIS-FACTORIAL HepG2 Assay for human Interferon Regulatory Factor 1 (IRF1) binding to an Interferon-Stimulated Response Element (ISRE) (AID 2282948). As to conditions: HepG2 ISRE cis-reporter (Attagene), mRNA transcription readout; actives raise or lower the signal. The method in brief:
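HepG2 cells transiently transfected with multiplexed cis-promoter reporter units; after 24 h compound exposure, reporter mRNA quantified by RT-PCR, FAM labelling, HpaI digestion and capillary electrophoresis. Bidirectional fit versus DMSO baseline.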

The nature of assay [2]: ATG_M_32_CIS: Attagene CIS-FACTORIAL HepG2 Assay for M32 Transcription Factor (Internal Marker) (AID 2282949).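 Further: background control marker of the multiplexed CIS panel rather than a real target.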 Particulars: HepG2 Attagene cis-factorial M32 reporter, mRNA; actives raise or lower the signal. The method in brief:
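Following 24 h chemical exposure of HepG2 cells transiently expressing cis-promoter reporter constructs, reporter transcript levels were determined by RT-PCR with fluorescent labelling and capillary electrophoresis, then fitted bidirectionally against DMSO.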

Assay [3] is described as follows: ATG_M_06_CIS: Attagene CIS-FACTORIAL HepG2 Assay for M06 Transcription Factor (Internal Marker) (AID 2282950). Particulars: HepG2 Attagene CIS-FACTORIAL M06 internal marker reporter; actives raise or lower the signal. The method in brief: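 Cells (HepG2, transiently carrying cis-driven reporter units) receive chemical for 24 h before RNA isolation. Reporter cDNA is PCR-amplified, FAM-labelled by primer extension, HpaI-digested and sized on a capillary analyser.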

The target in assay [4] is Hypoxia-inducible factor 1-alpha (Homo sapiens) (UniProt Q16665). Put plainly: ATG_HIF1a_CIS: Attagene CIS-FACTORIAL HepG2 Assay for human Hypoxia Inducible Factor 1 (HIF1A) (AID 2282951). As to conditions: HepG2 Attagene cis-factorial HIF1a reporter transcription; actives raise or lower the signal. The essentials:
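HepG2, transient cis-reporter library, 24 h dosing. RNA → RT (oligo dT) → PCR → 6-FAM primer extension → HpaI → CE. Bidirectional curve fit vs DMSO.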

Assay [5] addresses Hepatocyte nuclear factor 6 (Homo sapiens) (UniProt Q9UBC0). Put plainly: ATG_HNF6_CIS: Attagene CIS-FACTORIAL HepG2 Assay for human Hepatocyte Nuclear Factor 6 (HNF6) (AID 2282952). As to conditions: HepG2 Attagene cis-factorial HNF6 reporter transcription; actives raise or lower the signal. The essentials:
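HepG2, transient MRTU transfection (cis promoters); 24 h chemical exposure; total RNA → oligo(dT) RT → PCR → 6-FAM labelling → HpaI cut → CE; bidirectional fit vs DMSO.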

Assay [6] has as its target Heat shock factor protein 1 (Homo sapiens) (UniProt Q00613). Put plainly: ATG_HSE_CIS: Attagene CIS-FACTORIAL HepG2 Assay for human Heat Shock Transcription Factor 1 (HSE) (AID 2282953). Particulars: HepG2 HSE cis-reporter, Attagene RNA transcription; actives raise or lower the signal. The method in brief:
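Liver-derived HepG2 cells carry transiently introduced multiple reporter units governed by cis promoters. Reporter RNA measured 24 h post-dose through reverse transcription, PCR amplification, fluorescent labelling and capillary electrophoresis, normalised to DMSO.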

A short description of assay [7]: ATG_MRE_CIS: Attagene CIS-FACTORIAL HepG2 Assay for human Metal Responsive Element (MRE) (AID 2282954). Particulars: HepG2 MRE cis-reporter transcription, Attagene multiplex; actives raise or lower the signal. The method in brief: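 Fluorescent reporter fragments separated by capillary electrophoresis give mRNA induction for the MRE unit after 24 h treatment of transfected HepG2 cells. Endogenous transcription-factor activity is read; DMSO serves as negative control and baseline.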

Assay [8] addresses Bile acid receptor (Homo sapiens) (UniProt Q96RI1). Put plainly: ATG_IR1_CIS: Attagene CIS-FACTORIAL HepG2 Assay for human Nuclear Receptor Subfamily 1 Group H Member 4 (NR1H4), IR1 submotif (AID 2282946). As to conditions: IR1 reporter transcription, actives raise or lower the signal. The essentials: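 HepG2 cells transiently transfected with multiple cis-promoter-driven reporter units to measure endogenous transcription factor activity; 24 h exposure. Reporter mRNA read by RT-PCR, FAM labelling, HpaI digestion and capillary electrophoresis. Bidirectional fit versus DMSO.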

The nature of assay [9]: ATG_GRE_CIS: Attagene CIS-FACTORIAL HepG2 Assay for human Glucocorticoid Response Elements (GRE) (AID 2282947). As to conditions: HepG2 GRE cis-reporter, Attagene multiplex mRNA; actives raise or lower the signal. The method in brief: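 Endogenous transcription factor activity is read through cis-element reporter constructs transiently transfected into HepG2 cells. After 24 h treatment, labelled RT-PCR products are resolved by capillary electrophoresis; DMSO sets baseline for bidirectional curve fitting.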

Molecules are shown by their SMILES. The source made the active and inactive calls. How the source made its calls: active means hit-call score of the fitted dose curve at least 0.9, where 1 is the maximum; inactive means score below 0.9.

Sequence of Hepatocyte nuclear factor 6 (Homo sapiens) (Q9UBC0 whole entry, looked up): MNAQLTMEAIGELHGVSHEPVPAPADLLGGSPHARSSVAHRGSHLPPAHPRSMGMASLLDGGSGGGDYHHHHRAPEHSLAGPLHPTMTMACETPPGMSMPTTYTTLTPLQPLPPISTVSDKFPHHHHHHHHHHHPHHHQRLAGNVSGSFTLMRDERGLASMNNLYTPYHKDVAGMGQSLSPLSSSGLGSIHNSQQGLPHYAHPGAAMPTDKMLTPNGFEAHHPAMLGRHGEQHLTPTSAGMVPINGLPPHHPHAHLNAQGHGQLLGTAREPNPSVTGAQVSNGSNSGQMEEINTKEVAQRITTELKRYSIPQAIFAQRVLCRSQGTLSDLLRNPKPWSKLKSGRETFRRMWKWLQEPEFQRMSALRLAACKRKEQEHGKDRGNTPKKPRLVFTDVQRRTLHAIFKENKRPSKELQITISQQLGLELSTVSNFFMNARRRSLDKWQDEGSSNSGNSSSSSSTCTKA
Sequence of Heat shock factor protein 1 (Homo sapiens) (Q00613 whole entry, looked up): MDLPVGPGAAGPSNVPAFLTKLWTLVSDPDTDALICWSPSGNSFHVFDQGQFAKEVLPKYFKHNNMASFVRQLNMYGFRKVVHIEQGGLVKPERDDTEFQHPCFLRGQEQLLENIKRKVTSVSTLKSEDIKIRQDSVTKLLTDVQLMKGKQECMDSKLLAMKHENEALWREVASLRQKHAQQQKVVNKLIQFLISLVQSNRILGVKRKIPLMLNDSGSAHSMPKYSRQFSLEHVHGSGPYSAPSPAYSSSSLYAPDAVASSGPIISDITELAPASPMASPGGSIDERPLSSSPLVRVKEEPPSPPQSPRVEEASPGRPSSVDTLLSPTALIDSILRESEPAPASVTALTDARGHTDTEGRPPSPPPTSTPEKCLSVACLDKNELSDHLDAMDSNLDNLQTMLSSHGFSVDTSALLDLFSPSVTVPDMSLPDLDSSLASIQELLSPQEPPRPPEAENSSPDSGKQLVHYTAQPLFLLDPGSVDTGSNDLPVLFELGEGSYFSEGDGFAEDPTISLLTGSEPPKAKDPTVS
Sequence of Hypoxia-inducible factor 1-alpha (Homo sapiens) (Q16665 whole entry, looked up): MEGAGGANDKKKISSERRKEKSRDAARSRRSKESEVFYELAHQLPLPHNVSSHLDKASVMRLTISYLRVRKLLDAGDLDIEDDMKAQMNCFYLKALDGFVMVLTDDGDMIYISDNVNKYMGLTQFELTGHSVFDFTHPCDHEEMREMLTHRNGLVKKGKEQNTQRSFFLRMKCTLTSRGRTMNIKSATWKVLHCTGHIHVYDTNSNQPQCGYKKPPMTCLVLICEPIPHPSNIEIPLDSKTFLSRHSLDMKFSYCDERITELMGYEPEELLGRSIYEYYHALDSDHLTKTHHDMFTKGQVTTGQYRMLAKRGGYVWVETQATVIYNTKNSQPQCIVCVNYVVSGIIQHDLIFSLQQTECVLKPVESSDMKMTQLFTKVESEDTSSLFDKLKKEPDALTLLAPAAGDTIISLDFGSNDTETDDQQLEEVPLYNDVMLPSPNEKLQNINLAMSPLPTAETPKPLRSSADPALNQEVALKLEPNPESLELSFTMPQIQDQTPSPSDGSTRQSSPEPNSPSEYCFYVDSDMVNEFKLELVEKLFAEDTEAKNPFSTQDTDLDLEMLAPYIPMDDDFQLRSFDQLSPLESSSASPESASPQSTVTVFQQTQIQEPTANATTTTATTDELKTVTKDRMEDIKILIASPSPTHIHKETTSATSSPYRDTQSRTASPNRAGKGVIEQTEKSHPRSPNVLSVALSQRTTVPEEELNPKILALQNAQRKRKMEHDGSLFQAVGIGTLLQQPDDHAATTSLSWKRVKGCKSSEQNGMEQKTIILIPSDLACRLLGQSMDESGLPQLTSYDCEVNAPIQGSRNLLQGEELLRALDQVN
Sequence of Bile acid receptor (Homo sapiens) (Q96RI1 whole entry, looked up): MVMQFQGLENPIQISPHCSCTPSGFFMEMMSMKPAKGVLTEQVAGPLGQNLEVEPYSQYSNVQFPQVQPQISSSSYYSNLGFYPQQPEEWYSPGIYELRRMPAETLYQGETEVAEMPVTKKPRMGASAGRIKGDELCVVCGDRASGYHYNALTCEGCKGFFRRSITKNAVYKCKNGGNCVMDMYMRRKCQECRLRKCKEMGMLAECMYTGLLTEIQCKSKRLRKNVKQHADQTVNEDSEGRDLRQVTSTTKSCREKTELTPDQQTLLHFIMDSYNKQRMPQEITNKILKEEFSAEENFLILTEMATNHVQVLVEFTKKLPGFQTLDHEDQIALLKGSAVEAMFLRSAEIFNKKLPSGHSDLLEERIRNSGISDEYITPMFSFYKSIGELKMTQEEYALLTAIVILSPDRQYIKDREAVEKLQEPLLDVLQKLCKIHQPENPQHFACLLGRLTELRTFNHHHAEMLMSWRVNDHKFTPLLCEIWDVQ

Regarding `Cc1ccccc1CCO`, the call in assay [1], in [2], in assay [3], in [4], in assay [5] and in assay [6] was inactive. The call in assay [7] was inactive.
For the compound `C[N+](C)(C)CCCNS(=O)(=O)C(F)(F)C(F)(F)C(F)(F)C(F)(F)C(F)(F)C(F)(F)C(F)(F)C(F)(F)F`, the compound was classed as inactive in assay [8], in [9], in assay [2], in assay [3], in assay [4] and in [5]. The outcome in [6] and in [7] was inactive.
With `CC(C)(C)NC(=O)[C@H]1CC[C@H]2[C@@H]3CC[C@H]4NC(=O)C=C[C@]4(C)[C@H]3CC[C@]12C`, the call in assay [8], in assay [9], in [1], in assay [2], in assay [3] and in assay [5] was inactive. Moreover, the result in assay [6] was inactive.
For the compound `Clc1cccnc1`, the compound was called inactive in assay [8], in [9], in assay [2], in assay [3], in assay [4] and in assay [5]. Also, in [6], the call was inactive.
As for `COCC(=O)O`, the result in [9], in assay [1], in assay [2], in assay [3], in assay [4] and in assay [5] was inactive. Also, the outcome in assay [6] and in assay [7] was inactive.
Turning to `CC/C=C\CCOC(=O)c1ccccc1O`, the compound was called inactive in assay [9], in assay [1], in assay [2], in assay [3], in assay [4] and in [5]. The call in assay [6] and in assay [7] was inactive.
Turning to `CCCCCCCCCCCC(=O)N(C)CC(=O)O`, the outcome in [9], in assay [1], in assay [2], in assay [3], in assay [4] and in assay [5] was inactive. The result in [6] and in assay [7] was inactive.
The AC50 is the concentration giving half of the maximal activity seen. Take `C=C(C)C(=O)OCC(O)COc1ccc(C(C)(C)c2ccc(OCC(O)COC(=O)C(=C)C)cc2)cc1` (centres undefined): the outcome in assay [8], in assay [2], in assay [3] and in assay [5] was inactive. The AC50 in assay [1] was 27 µM (active); in assay [4] it was 31.1 µM (active); in assay [6], 46.9 µM (active); in assay [7], 52.7 µM (active).
Turning to `C=CC(C)(O)CC/C=C(\C)CC` (centres undefined), the outcome in assay [9], in [1], in [2], in assay [3], in [4] and in assay [5] was inactive. Also, the compound was classed as inactive in [6] and in assay [7].
On to `Nc1ncnc2nc[nH]c12`, for which the outcome in assay [9], in [1], in [2], in [3], in assay [5] and in assay [6] was inactive.
For the compound `CCCCC(=O)O`, the compound was called inactive in assay [8], in assay [9], in assay [1], in [2], in assay [3] and in assay [4]. In addition, the compound was classed as inactive in assay [5], in [6] and in [7].
Take `CCCCNS(=O)(=O)c1ccc(C)cc1`: the compound was called inactive in assay [9], in [1], in assay [2], in assay [3], in assay [4] and in assay [5]. The compound was classed as inactive in [6] and in [7].
Take `CCCCC(C=O)CC` (centres undefined): the outcome in assay [8], in [9], in assay [1], in assay [2], in assay [3] and in assay [4] was inactive. The compound was classed as inactive in assay [5] and in assay [7].
As for `O=C(C=Cc1ccccc1)OCCc1ccccc1`, the result in assay [9], in [2], in [3], in assay [4], in [5] and in assay [6] was inactive. Further, the values for the half-maximal activity concentration (AC50) in assay [1] and in assay [7] were 77.6 µM (active) and 40.4 µM (active), respectively.
For `CCNc1nc(NC(C)(C)C)nc(OC)n1`, the compound was classed as inactive in [9], in [1], in assay [2], in assay [3], in assay [4] and in assay [5]. In addition, the call in [6] and in assay [7] was inactive.
On to `C=CC(=O)OCC(C)OCC(C)OCC(C)OC(=O)C=C` (centres undefined), for which the compound was called inactive in [9], in assay [2], in assay [3], in [4], in assay [5] and in [6]. For the same compound, the values for the AC50 in assay [1] and in assay [7] were 86.1 µM (active) and 46.1 µM (active), respectively.
On to `CC1=CCC(C(C)C)C=C1` (centres undefined), for which the compound was classed as inactive in assay [1], in assay [2], in assay [3], in assay [4], in [5] and in assay [6]. For the same compound, the AC50 in [7] was 62.6 µM (active).
As to `COC(=O)c1ccc(C(=O)OC)c(C(=O)OC)c1`, the result in [9], in assay [1], in assay [2], in [3], in assay [4] and in assay [5] was inactive. In addition, the result in [6] and in assay [7] was inactive.
Regarding `O=S(=O)(O)c1ccc(N=Nc2c(O)ccc3ccccc23)cc1`, the call in assay [9], in assay [1], in assay [2], in assay [3], in assay [5] and in [6] was inactive. The outcome in [7] was inactive. In addition, the AC50 in assay [4] is 3 µM (active).
In the case of `Nc1ccc(Cl)c(N)c1`, the result in [8], in [2], in assay [3], in [4], in [5] and in [6] was inactive. In addition, the compound was called inactive in assay [7].

(Values after PubChem BioAssay (EPA / NIEHS).)
